A selection: hits, their analogues and other compounds. The true share with any hit is near 1.2%.
RGS7-Gao reg – regulators of human RGS7-Galphao interaction; P09471; Multiplexed bead flow cytometry, RGS7-Galphao binding; actives lie on both sides; binding response (% of control), % at 10 µM; 220,000 compounds, 0.35% hits; in the data active = binding response below about 49% or above about 150%; inconclusive = no clear call, values can overlap the other calls; inactive = in between;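 also: fluorescent Galphao held in activated GDP-AlF4 state binding bead-coupled RGS7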
RGS16-Gao – modulates binding between human RGS16 and Galphao; O15492+P09471; bead-based flow cytometry RGS16-Galphao binding, fluorescence; actives lie on both sides; binding response (% of control), % at 10 µM; 220,000 compounds, 0.38% hits; call rule not given here;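 also: Galphao activated by GDP with aluminum fluoride before binding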
Target sequence (O15492 whole entry, looked up): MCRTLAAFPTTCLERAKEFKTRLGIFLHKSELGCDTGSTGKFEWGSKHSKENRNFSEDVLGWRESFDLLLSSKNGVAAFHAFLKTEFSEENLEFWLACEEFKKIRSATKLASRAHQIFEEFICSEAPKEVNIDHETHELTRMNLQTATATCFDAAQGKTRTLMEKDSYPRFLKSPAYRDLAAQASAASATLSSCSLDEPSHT
Target sequence (P09471 whole entry, looked up): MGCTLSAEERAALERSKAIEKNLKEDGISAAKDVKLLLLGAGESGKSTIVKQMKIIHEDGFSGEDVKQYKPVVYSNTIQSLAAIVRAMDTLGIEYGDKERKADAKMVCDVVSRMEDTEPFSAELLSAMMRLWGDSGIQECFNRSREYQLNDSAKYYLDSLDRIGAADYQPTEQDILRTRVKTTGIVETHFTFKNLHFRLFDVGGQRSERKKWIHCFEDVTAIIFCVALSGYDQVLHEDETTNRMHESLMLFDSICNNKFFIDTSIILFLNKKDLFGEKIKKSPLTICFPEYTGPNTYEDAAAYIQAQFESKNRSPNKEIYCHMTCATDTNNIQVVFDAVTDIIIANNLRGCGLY
Avidin fluor – avidin bead compound fluorescence profile | Avidin beads, compound fluorescence 488/530 nm, flow cytometry; hits give high values | fluorescence (KMESF) at 10 µM | 220,000 compounds, 0.38% hits | AID 1775; in the data active = fluorescence above about 47
GSH fluor – GSH bead compound fluorescence profile | fluorescence (KMESF) at 10 µM | 190,000 compounds, 0.25% hits | GSH beads flow cytometry, compound fluorescence 488/530 nm; hits give high values; in the data active = fluorescence above about 89;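 also: glutathione beads carrying GST-tagged Bcl family fusion proteins plus one bare bead set; values are compound well signal with DMSO vehicle wells as background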
RGS8-Gao reg – modulates binding of RGS8 to human Galphao; P09471; multiplexed bead flow cytometry; actives lie on both sides; response (percent of control binding), % at 10 µM; 220,000 compounds, 0.34% hits; in the data active = response below about 60% or above about 140%; inactive = in between;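 also: Galphao activated as the GDP aluminium fluoride complex binding bead-coupled RGS8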
RGS4-Gao reg – human RGS4-Galphao interaction regulation | Multiplexed bead flow cytometry, RGS4-Galphao binding; actives lie on both sides | binding response (% of control), % at 10 µM | AID 1415 | P09471 | 220,000 compounds, 0.33% hits; in the data active = binding response below about 49% or above about 150%; inactive = in between;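 also: fluorescent Galphao activated with aluminum fluoride binding bead-coupled RGS4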
Starred values were filed as active, the others as inactive; [ ] = remark or other dose.

CS(=O)(=O)c1ccc2nc(NC(=O)c3cccs3)sc2c1 was read as RGS7-Gao reg 117, RGS16-Gao 104, Avidin fluor 56*, GSH fluor 16, RGS8-Gao reg 103 and RGS4-Gao reg 105.
O=C(COC(=O)c1ccncc1)NCCCc1ccccc1 was read as RGS7-Gao reg 152*[activator], RGS16-Gao 148, Avidin fluor 11, GSH fluor 14, RGS8-Gao reg 139 and RGS4-Gao reg 154*[activator].
Screening CN1C(=O)c2ccccc2Sc2ccc(NC(=O)NC3CC3)cc21 returned RGS7-Gao reg 133, RGS16-Gao 105, Avidin fluor 92*, GSH fluor 20, RGS8-Gao reg 100 and RGS4-Gao reg 108.
`COC(=O)Nc1ccc2c(c1)OCO2` gave RGS7-Gao reg 87, RGS16-Gao 92, Avidin fluor 4, GSH fluor 100*, RGS8-Gao reg 95 and RGS4-Gao reg 84.
For CCOC(=O)c1c(C)n(-c2ccc(C)cc2)c2ccc(OCC(O)CN3CCN(C)CC3)cc12 (configuration not stated) the results were RGS7-Gao reg 98, RGS16-Gao 102, Avidin fluor 12, GSH fluor 10, RGS8-Gao reg 102 and RGS4-Gao reg 104.
For O=S(=O)(Cc1ccccc1Cl)NCc1ccccc1 the results were RGS7-Gao reg 102, RGS16-Gao 101, Avidin fluor 6, GSH fluor 11, RGS8-Gao reg 100 and RGS4-Gao reg 102.
O=C(Nc1ccccn1)c1onc2c1CCCC2 was read as RGS7-Gao reg 103, RGS16-Gao 84, Avidin fluor 4, GSH fluor 11, RGS8-Gao reg 96 and RGS4-Gao reg 98.
For Cc1cc([N+](=O)[O-])nn1CC(=O)N/N=C/c1ccc(O)cc1O the results were RGS7-Gao reg inconclusive, RGS16-Gao 60, Avidin fluor 5, RGS8-Gao reg 72 and RGS4-Gao reg 68.
Screening Cc1cc(OC(=O)c2ccc(S(=O)(=O)N3CCCCC3)cc2)c([N+](=O)[O-])c(=O)[nH]1 returned RGS7-Gao reg 102, RGS16-Gao 107, Avidin fluor 10, GSH fluor 11, RGS8-Gao reg 103 and RGS4-Gao reg 95.
Screening O=C(NCc1ccccn1)C(=O)N/N=C/c1ccc2c(c1)OCO2 returned RGS7-Gao reg 96, RGS16-Gao 103, Avidin fluor 9, GSH fluor 10, RGS8-Gao reg 99 and RGS4-Gao reg 97.
`CN(C)c1ccc(C2NCCS2)cc1` (configuration not stated) gave RGS7-Gao reg 27*, RGS16-Gao 21*, Avidin fluor 9, GSH fluor 11, RGS8-Gao reg 47* and RGS4-Gao reg 15*.
For COc1cc(N2CN=c3s/c(=C\c4ccccn4)c(=O)n3C2)cc(OC)c1OC the results were RGS7-Gao reg 106, RGS16-Gao 107, Avidin fluor 9, GSH fluor 265*, RGS8-Gao reg 102 and RGS4-Gao reg 110.
For O=C(/C=C/c1cc([N+](=O)[O-])ccc1OC(F)F)NCc1ccc(Cl)cc1 the results were RGS7-Gao reg 104, RGS16-Gao 114, Avidin fluor 8, GSH fluor 264*, RGS8-Gao reg 106 and RGS4-Gao reg 107.
Screening CCNC(=S)N(Cc1cccs1)Cc1cc2cc(OCC)ccc2[nH]c1=O returned RGS7-Gao reg 131, RGS16-Gao 143, Avidin fluor 41, GSH fluor 239*, RGS8-Gao reg 100 and RGS4-Gao reg 126.
Cc1nc(SCn2nnc3ccccc3c2=O)nc(C)c1C was read as RGS7-Gao reg 102, RGS16-Gao 102, Avidin fluor 8, GSH fluor 258*, RGS8-Gao reg 100 and RGS4-Gao reg 100.
CSc1cccc(NC(=O)CSc2nnc(C)s2)c1 was read as RGS7-Gao reg 101, RGS16-Gao 93, Avidin fluor 6, GSH fluor 109*, RGS8-Gao reg 98 and RGS4-Gao reg 98.
`COc1ccc(Cl)cc1C(=O)NNC(=S)NC(=O)c1cc(-c2ccc(Cl)cc2)nc2ccccc12` gave RGS7-Gao reg 21*, RGS16-Gao 19*, Avidin fluor 6, GSH fluor 11, RGS8-Gao reg 37* and RGS4-Gao reg 11*.
For CCOc1cccc(C(=O)Nc2cccc(-c3nnc(-c4ccccc4)o3)c2)c1 the results were RGS7-Gao reg 89, RGS16-Gao 93, Avidin fluor 8, GSH fluor 20, RGS8-Gao reg 95 and RGS4-Gao reg 93.
`Cc1ccc(CS(=O)(=O)c2ccc(C(=O)N3CCN(c4ccccn4)CC3)cc2[N+](=O)[O-])cc1` gave RGS7-Gao reg 100, RGS16-Gao 36, Avidin fluor 60*, GSH fluor 20, RGS8-Gao reg 89 and RGS4-Gao reg 100.
`O=C(NCCc1ccccc1)c1ccc(-n2cnnn2)cc1` gave RGS7-Gao reg 90, RGS16-Gao 80, Avidin fluor 7, GSH fluor 32, RGS8-Gao reg 102 and RGS4-Gao reg 88.
For CCOc1ccc(NC(=S)N2CCN(CCN3C(=O)c4cccc5cccc(c45)C3=O)CC2)cc1 the results were RGS7-Gao reg 123, RGS16-Gao 113, Avidin fluor 51*, GSH fluor 13, RGS8-Gao reg 106 and RGS4-Gao reg 106.
Cc1ccc(C(=O)NCC(=O)OCC(=O)c2ccc3c(c2)NC(=O)CO3)cc1 was read as RGS7-Gao reg 95, RGS16-Gao 98, Avidin fluor 6, GSH fluor 14, RGS8-Gao reg 98 and RGS4-Gao reg 99.
`COc1ccc(Cn2c(C)nnc2-c2cnn(C)c2N)cc1OC` gave RGS7-Gao reg 101, RGS16-Gao 97, Avidin fluor 9, GSH fluor 13, RGS8-Gao reg 100 and RGS4-Gao reg 99.
For FC(F)(F)Oc1ccc(NC(=S)Nc2ccccc2N2CCOCC2)cc1 the results were RGS7-Gao reg inconclusive, RGS16-Gao 104, Avidin fluor 7, RGS8-Gao reg 105 and RGS4-Gao reg 107.
Screening O=C1CN(C(=O)c2ccccn2)c2ccccc2N1 returned RGS7-Gao reg 97, RGS16-Gao 86, Avidin fluor 6, GSH fluor 229*, RGS8-Gao reg 101 and RGS4-Gao reg 106.
`Cc1cc(C)n2ncc(C(=O)O)c2n1` gave RGS7-Gao reg 96, RGS16-Gao 109, Avidin fluor 8, GSH fluor 54, RGS8-Gao reg 100 and RGS4-Gao reg 97.

Assay outcomes as filed in PubChem.
